The values below come from PubChem BioAssay (EPA / NIEHS).

Assay [1] can be described thus: TOX21_p53_BLA_p2_viability: Viability Assessment in the Tox21 HCT-116 p53 Agonism Beta-lactamase Assay, Phase 2 (AID 2283591).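 Note: compound exposure lasted 16 h at 37 °C; actives lower the ATP signal meaning cytotoxicity.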 The procedure, abridged: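 HCT-116 p53-bla cells (4000/well) rested 5 h at 37C, then received compounds in DMSO (217-fold dilution) for 16 h at 37C, 5% CO2. After the CCF4 read, CellTiter-Glo was added; ATP luminescence was read after 30 min at room temperature.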

Assay [2] can be described thus: TOX21_p53_BLA_p3_viability: Viability Assessment in the Tox21 HCT-116 p53 Agonism Beta-lactamase Assay, Phase 3 (AID 2283593).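 Note: cells exposed to compound for 16 h before reading.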 The procedure, abridged:
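HCT-116 cells (4000/well) rested 5 h at 37C, then got DMSO compounds by pin tool (217-fold dilution) for 16 h at 37C, 5% CO2. After the bla read, CellTiter-Glo was added and luminescence read at 30 min, room temperature.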

Assay [3] addresses Cellular tumor antigen p53 (Homo sapiens) (UniProt P04637). Description: TOX21_p53_BLA_p3_ratio: Tox21 HCT-116 p53 Agonism Beta-lactamase Assay, Ratio, Phase 3 (AID 2283596). In short, it runs like this: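 HCT116 p53-bla cells (4000/well) given compound in DMSO (217-fold dilution) after 5 h, incubated 16 h at 37C. CCF4-AM substrate 2 h at room temperature; 460/530 nm emission ratio, gain fitted against DMSO.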

A short description of assay [4]: TOX21_p53_BLA_p4_viability: Viability Assessment in the Tox21 HCT-116 p53 Agonism Beta-lactamase Assay, Phase 4 (AID 2283597).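 Note: hits lower the luminescence signal meaning cytotoxicity.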 In short, it runs like this: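 Luminescent ATP readout (CellTiter-Glo, 30 min, room temperature) in the same wells as the p53 bla ratio. HCT116 cells were treated for 16 h at 37C with DMSO-dissolved compounds.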
Assay [5] can be described thus: TOX21_p53_BLA_p5_viability: Viability Assessment in the Tox21 HCT-116 p53 Agonism Beta-lactamase Assay, Phase 5 (AID 2283600). In short, it runs like this:
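Seeded cells (4000/well) settle 5 h before compound addition. Plates then incubate 16 h at 37C, receive FRET substrate for 2 h, and finally CellTiter-Glo, with luminescence measured after a 30 min room-temperature incubation.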

Assay [6] has as its target Cellular tumor antigen p53 (Homo sapiens) (UniProt P04637). Description: TOX21_p53_BLA_p5_ratio: Tox21 HCT-116 p53 Agonism Beta-lactamase Assay, Ratio, Phase 5 (AID 2283599). The procedure, abridged:
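HCT-116 cells carrying a p53-inducible beta-lactamase reporter were seeded at 4000 cells/well and dosed after 5 h with compound in DMSO (217-fold dilution). After 16 h at 37C, CCF4-AM substrate was added for 2 h, and the 460/530 nm emission ratio was scored as gain-of-signal versus DMSO.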

The target is the same in assay [7]. Description: TOX21_p53_BLA_p4_ratio: Tox21 HCT-116 p53 Agonism Beta-lactamase Assay, Ratio, Phase 4 (AID 2283601). The procedure, abridged: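 HCT116 cells carrying an inducible beta-lactamase reporter were plated at 4000 cells/well, rested 5 h, then exposed to compounds in DMSO (217-fold dilution) for 16 h at 37C. CCF4-AM substrate was loaded 2 h at room temperature; 460/530 nm emission ratio scored gain-of-signal versus DMSO.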

Usually AC50 stands for the midpoint of the concentration-response curve, whichever way the signal moves.

Where “and” joins values, the source holds several entries; their conditions need not be identical. Equal values may be shown once. Inconclusive results are not listed. Calls of active or inactive are those of the source. Rule for the calls: active = hit-call score of the fitted dose curve at least 0.9, where 1 is the maximum; inconclusive = response in the unintended direction; inactive = score below 0.9.

Sequence of Cellular tumor antigen p53 (Homo sapiens) (P04637 whole entry, looked up): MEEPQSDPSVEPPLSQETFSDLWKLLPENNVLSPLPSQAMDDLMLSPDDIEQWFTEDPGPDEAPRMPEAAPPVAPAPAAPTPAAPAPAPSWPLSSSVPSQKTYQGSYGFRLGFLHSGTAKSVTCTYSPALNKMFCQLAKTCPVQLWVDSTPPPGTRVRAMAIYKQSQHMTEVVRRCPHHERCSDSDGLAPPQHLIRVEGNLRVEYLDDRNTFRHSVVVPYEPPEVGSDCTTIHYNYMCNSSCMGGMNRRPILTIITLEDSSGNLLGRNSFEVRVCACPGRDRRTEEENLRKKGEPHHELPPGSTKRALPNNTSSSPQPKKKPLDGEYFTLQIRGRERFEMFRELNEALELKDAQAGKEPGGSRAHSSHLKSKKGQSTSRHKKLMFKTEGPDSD

On to `c1ccc2c(c1)Sc1ccccc1N2CC1CN2CCC1CC2` (stereo not drawn), for which the outcome in assay [1], in assay [2], in assay [3] and in assay [5] was inactive. Further, the half-maximal activity concentration (AC50) in assay [4] is 29.1 µM (active).
Regarding `N#CCc1ccccc1`, the call in assay [1], in assay [2], in assay [3], in assay [4], in assay [6] and in assay [5] was inactive. In addition, the result in assay [7] was inactive.
In the case of `CC(O)CN1CCN(CC(=O)[O-])CCN(CC(=O)[O-])CCN(CC(=O)[O-])CC1.[Gd+3]` (stereo not drawn), the compound was classed as inactive in assay [1], in assay [2], in assay [3], in assay [4], in assay [6] and in assay [5]. Besides, the outcome in assay [7] was inactive.
For the compound `c1ccc(C2(N3CCCC3)CCCCC2)cc1`, the outcome in assay [1], in assay [4] and in assay [5] was inactive. For the same compound, the AC50 is 33.1 µM (active) in assay [2] and 43.9 µM (active) in assay [3].
With `CO[C@H]1[C@@H](O)C[C@H](O[C@H]2[C@@H](O)C[C@H](O[C@H]3[C@@H](O)C[C@H](O[C@H]4CC[C@@]5(C)[C@H](CC[C@@H]6[C@@H]5C[C@@H](O)[C@]5(C)[C@@H](C7=CC(=O)OC7)CC[C@]65O)C4)O[C@@H]3C)O[C@@H]2C)O[C@@H]1C`, the AC50 was 0.109 µM (active) in assay [1], 0.101 µM (active) in assay [2], 0.0984 µM (active) in assay [4] and 0.0836 µM (active) in assay [5]. In addition, the outcome in assay [3] and in assay [7] was inactive.
`ClC(Cl)(Cl)Br`: the call in assay [1], in assay [2], in assay [3], in assay [4], in assay [6] and in assay [5] was inactive. The outcome in assay [7] was inactive.
As to `C[C@]12CC[C@@H]3c4ccc(OC(=O)N(CCCl)CCCl)cc4CC[C@H]3[C@@H]1CC[C@@H]2OP(=O)(O)O`, the result in assay [1], in assay [2], in assay [4] and in assay [5] was inactive. Besides, the concentration at half-maximal activity (AC50) in assay [3] was 7.01 µM (active) and 23.1 µM (active); in assay [6], 7.78 µM (active) and 24.6 µM (active); in assay [7], 8.9 µM (active) and 36.3 µM (active).
Turning to `CCOS(C)(=O)=O`, the call in assay [1], in assay [2], in assay [3], in assay [4], in assay [6] and in assay [7] was inactive.
With `CCC1(c2ccccc2)C(=O)NC(=O)N(C(=O)c2ccccc2)C1=O` (stereo not drawn), the call in assay [1], in assay [2], in assay [3], in assay [4], in assay [5] and in assay [7] was inactive.
As for `CC(Cc1ccccc1)NCc1ccccc1Cl` (stereo not drawn), the result in assay [1], in assay [2], in assay [3], in assay [4], in assay [6] and in assay [5] was inactive. For the same compound, the result in assay [7] was inactive.
Turning to `COC(C)(C)CCCC(C)C/C=C/C(C)=C/C(=O)OC(C)C` (stereo not drawn), the outcome in assay [1], in assay [2], in assay [3], in assay [4], in assay [6] and in assay [5] was inactive. Moreover, the result in assay [7] was inactive.
As for `c1ccc2c(c1)[nH]c1cnccc12`, the outcome in assay [1], in assay [2], in assay [4], in assay [6], in assay [5] and in assay [7] was inactive. In assay [3], the concentration at half-maximal activity (AC50) is 46.1 µM (active).
Regarding `CCOC(=O)CBr`, the result in assay [1], in assay [2], in assay [3], in assay [4], in assay [5] and in assay [7] was inactive.
